Test results reported in PubChem BioAssay AID1159580 (chemical genetic matrix, 2015).
Hit rate of the full screen: of about 5,500 compounds, about 2,000 (36%) were called active. Not shown: some 18% with an inconclusive outcome. Rule as the data show it: active = normalized growth mostly below about 0.91 (no sharp cut-off); inconclusive = no clear call, values can overlap the other calls; inactive = mostly above about 0.92. The list shows a part of the results.

Experiment: chemical genetic growth profiling, strain panel (AID 1159580);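 also: tested at 20 µM; growth read once vehicle control cultures reached saturation at 30 °C; 1 = growth at the plate median or of vehicle wells; lower values mean less growth of the strain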
Details: growth OD

Measured: normalized growth

CCCc1c(OCCCCc2nn[nH]n2)ccc(C(C)=O)c1O
inactive: S. cerevisiae deletion strains, locus YAL013W, strain DEP1, active compounds read low 1.01 | S. cerevisiae deletion strains, locus YBR021W, strain FUR4, active compounds read low 1.03 | S. cerevisiae deletion strains, locus YBR229C, strain ROT2, active compounds read low 1.01 | S. cerevisiae deletion strains, locus YCL029C, strain bik1, active compounds read low 0.997 | S. cerevisiae deletion strains, locus YDL035C, strain GPR1, active compounds read low 1.02 | S. cerevisiae deletion strains, locus YDL074C, strain BRE1, active compounds read low 1.06 | S. cerevisiae deletion strains, locus YDL101C, strain DUN1, active compounds read low 1.02 | S. cerevisiae deletion strains, locus YDL134C, strain PPH21, active compounds read low 1.01 | S. cerevisiae deletion strains, locus YDL185W, strain tfp1, active compounds read low 0.968 | S. cerevisiae deletion strains, locus YDL192W, strain arf1, active compounds read low 0.995 | S. cerevisiae deletion strains, locus YDR101C, strain arx1, active compounds read low 0.991 | S. cerevisiae deletion strains, locus YDR150W, strain NUM1, active compounds read low 1.01 | S. cerevisiae deletion strains, locus YDR162C, strain NBP2, active compounds read low 1.01 | S. cerevisiae deletion strains, locus YDR318W, strain mcm21, active compounds read low 0.993 | S. cerevisiae deletion strains, locus YDR388W, active compounds read low 0.993 | S. cerevisiae deletion strains, locus YDR502C, strain sam2, active compounds read low 1.01 | S. cerevisiae deletion strains, locus YEL061C, strain CIN8, active compounds read low 1.01 | S. cerevisiae deletion strains, locus YER110C, active compounds read low 0.977 | S. cerevisiae deletion strains, locus YER155C, strain BEM2, active compounds read low 1.01 | S. cerevisiae deletion strains, locus YER167W, strain BCK2, active compounds read low 1.01 | S. cerevisiae deletion strains, locus YGL078C, strain dbp3, active compounds read low 0.996 | S. cerevisiae deletion strains, locus YGL086W, strain mad1, active compounds read low 1 | S. cerevisiae deletion strains, locus YGL248W, strain PDE1, active compounds read low 1.01 | S. cerevisiae deletion strains, locus YGR078C, strain PAC10, active compounds read low 1.01 | S. cerevisiae deletion strains, locus YGR135W, strain pre9, active compounds read low 1 | S. cerevisiae deletion strains, locus YGR229C, strain SMI1, active compounds read low 1.03 | S. cerevisiae deletion strains, locus YGR252W, strain gcn5, active compounds read low 0.934 | S. cerevisiae deletion strains, locus YHR030C, strain SLT2, active compounds read low 1.01 | S. cerevisiae deletion strains, locus YHR079C, strain IRE1 (second series), active compounds read low 0.992 | S. cerevisiae deletion strains, locus YHR094C, strain hxt1, active compounds read low 0.992 | S. cerevisiae deletion strains, locus YHR129C, strain ARP1, active compounds read low 1.01 | S. cerevisiae deletion strains, locus YHR200W, strain rpn10, active compounds read low 0.987 | S. cerevisiae deletion strains, locus YIL066C, strain RNR3, active compounds read low 1.02 | S. cerevisiae deletion strains, locus YIL073C, strain SPO22, active compounds read low 1.03 | S. cerevisiae deletion strains, locus YIL125W, strain kgd1, active compounds read low 1 | S. cerevisiae deletion strains, locus YIR030C, strain dcg1, active compounds read low 0.995 | S. cerevisiae deletion strains, locus YJL095W, strain BCK1, active compounds read low 1.02 | S. cerevisiae deletion strains, locus YJL134W, strain LCB3, active compounds read low 1.01 | S. cerevisiae deletion strains, locus YJL168C, strain set2, active compounds read low 0.993 | S. cerevisiae deletion strains, locus YJL187C, strain SWE1 (second series), active compounds read low 1.01 | S. cerevisiae deletion strains, locus YJR043C, strain POL32, active compounds read low 0.984 | S. cerevisiae deletion strains, locus YJR075W, strain HOC1, active compounds read low 1.02 | S. cerevisiae deletion strains, locus YKL009W, strain mrt4, active compounds read low 1.02 | S. cerevisiae deletion strains, locus YKL068W, active compounds read low 0.999 | S. cerevisiae deletion strains, locus YKL085W, strain MDH1 (second series), active compounds read low 0.999 | S. cerevisiae deletion strains, locus YKL085W, strain MDH1, active compounds read low 0.999 | S. cerevisiae deletion strains, locus YKL190W, strain CNB1, active compounds read low 1.01 | S. cerevisiae deletion strains, locus YKR001C, strain vps1, active compounds read low 0.957 | S. cerevisiae deletion strains, locus YLR039C, strain RIC1, active compounds read low 1.05 | S. cerevisiae deletion strains, locus YLR058C, strain SHM2, active compounds read low 1.01 | S. cerevisiae deletion strains, locus YLR102C, strain apc9, active compounds read low 0.997 | S. cerevisiae deletion strains, locus YLR262C, strain YPT6, active compounds read low 1.08 | S. cerevisiae deletion strains, locus YLR268W, strain sec22, active compounds read low 0.994 | S. cerevisiae deletion strains, locus YLR330W, strain CHS5, active compounds read low 1.01 | S. cerevisiae deletion strains, locus YLR342W, strain FKS1 (second series), active compounds read low 0.975 | S. cerevisiae deletion strains, locus YLR371W, strain rom2, active compounds read low 0.989 | S. cerevisiae deletion strains, locus YLR418C, strain cdc73, active compounds read low 0.984 | S. cerevisiae deletion strains, locus YML016C, strain PPZ1, active compounds read low 1.01 | S. cerevisiae deletion strains, locus YML032C, strain rad52, active compounds read low 0.995 | S. cerevisiae deletion strains, locus YML124C, strain tub3, active compounds read low 0.996 | S. cerevisiae deletion strains, locus YMR078C, strain ctf18, active compounds read low 0.994 | S. cerevisiae deletion strains, locus YMR223W, strain ubp8, active compounds read low 0.991 | S. cerevisiae deletion strains, locus YMR263W, strain SAP30, active compounds read low 1.01 | S. cerevisiae deletion strains, locus YMR307W, strain GAS1, active compounds read low 1.01 | S. cerevisiae deletion strains, locus YNL067W, strain RPL9B, active compounds read low 1.01 | S. cerevisiae deletion strains, locus YNL128W, strain TEP1, active compounds read low 1.01 | S. cerevisiae deletion strains, locus YNL153C, strain GIM3, active compounds read low 1.01 | S. cerevisiae deletion strains, locus YNL233W, strain BNI4, active compounds read low 1.01 | S. cerevisiae deletion strains, locus YNL250W, strain rad50, active compounds read low 0.996 | S. cerevisiae deletion strains, locus YNL271C, strain bni1, active compounds read low 0.997 | S. cerevisiae deletion strains, locus YNL298W, strain CLA4, active compounds read low 0.997 | S. cerevisiae deletion strains, locus YNL307C, strain MCK1, active compounds read low 0.993 | S. cerevisiae deletion strains, locus YNL322C, strain KRE1, active compounds read low 1.01 | S. cerevisiae deletion strains, locus YNR052C, strain pop2, active compounds read low 0.981 | S. cerevisiae deletion strains, locus YOL006C, strain TOP1, active compounds read low 1.09 | S. cerevisiae deletion strains, locus YOL012C, strain htz1 1.54 | S. cerevisiae deletion strains, locus YOL147C, strain pex11, active compounds read low 0.989 | S. cerevisiae deletion strains, locus YOR061W, strain CKA2, active compounds read low 1.01 | S. cerevisiae deletion strains, locus YOR069W, strain VPS5, active compounds read low 1 | S. cerevisiae deletion strains, locus YOR136W, strain idh2, active compounds read low 0.986 | S. cerevisiae deletion strains, locus YOR144C, strain elg1, active compounds read low 0.994 | S. cerevisiae deletion strains, locus YOR184W, strain ser1, active compounds read low 0.992 | S. cerevisiae deletion strains, locus YOR316C, strain cot1, active compounds read low 1 | S. cerevisiae deletion strains, locus YPL055C, strain LGE1, active compounds read low 1.03 | S. cerevisiae deletion strains, locus YPL241C, strain CIN2, active compounds read low 1 | S. cerevisiae deletion strains, locus YPR119W, strain clb2, active compounds read low 0.992 | S. cerevisiae deletion strains, locus YPR141C, strain kar3, active compounds read low 1.01 | S. cerevisiae deletion strains, locus YPR163C, strain tif3, active compounds read low 0.986 | S. cerevisiae deletion strains, locus YPR167C, strain met16, active compounds read low 0.992 | S. cerevisiae deletion strains, strain wtn01, active compounds read low 0.993 | S. cerevisiae strains, strain wild type, active compounds read low 1.01
